{"source": "PubChem BioAssay AID1779", "about": "(Sanford-Burnham Center for Chemical Genomics, 2009)", "note": "The whole screen tested about 290,000 compounds, of which about 160 (0.055%) were called active. What follows is part of a selection rich in actives, with near analogues and random picks from the rest. Values without a mark were called inactive. Cut-off read from the data, not from the text of the source: active = inhibition above about 50%; inactive = the rest.", "data": [{"target": "Tyrosine-protein phosphatase non-receptor type 22 (Homo sapiens) (UniProt Q9Y2R2)", "sequence (Q9Y2R2 whole entry, looked up)": "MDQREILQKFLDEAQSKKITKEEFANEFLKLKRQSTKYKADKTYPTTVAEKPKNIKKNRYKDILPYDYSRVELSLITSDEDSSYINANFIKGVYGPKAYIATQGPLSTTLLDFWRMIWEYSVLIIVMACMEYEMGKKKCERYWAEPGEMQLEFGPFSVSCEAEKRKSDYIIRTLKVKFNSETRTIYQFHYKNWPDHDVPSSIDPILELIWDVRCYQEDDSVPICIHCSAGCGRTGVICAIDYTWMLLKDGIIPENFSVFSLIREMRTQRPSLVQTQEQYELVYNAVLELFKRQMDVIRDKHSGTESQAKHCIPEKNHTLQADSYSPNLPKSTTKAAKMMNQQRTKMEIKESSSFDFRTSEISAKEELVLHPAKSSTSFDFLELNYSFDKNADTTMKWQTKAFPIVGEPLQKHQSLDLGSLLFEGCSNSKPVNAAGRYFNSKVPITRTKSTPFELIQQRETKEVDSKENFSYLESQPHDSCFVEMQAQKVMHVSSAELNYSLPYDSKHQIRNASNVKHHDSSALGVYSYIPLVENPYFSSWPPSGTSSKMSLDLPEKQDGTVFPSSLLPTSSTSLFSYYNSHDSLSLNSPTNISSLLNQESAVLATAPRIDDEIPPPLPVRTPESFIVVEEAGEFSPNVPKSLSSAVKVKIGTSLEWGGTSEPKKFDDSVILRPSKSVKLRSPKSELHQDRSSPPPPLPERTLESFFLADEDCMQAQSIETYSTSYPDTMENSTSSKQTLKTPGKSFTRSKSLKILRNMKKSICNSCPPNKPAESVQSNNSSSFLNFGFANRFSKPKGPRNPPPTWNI", "assay": "PTPN22 lymphoid phosphatase activity blockers – biochemical, fluorescence intensity, uHTS (AID 1779);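 note: plate controls were vehicle with enzyme for no effect and no enzyme for full effect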", "conditions": "recombinant LYP phosphatase, at 11.5 µM, active compounds read high", "values": [{"smiles": "CCOC(=O)c1ccc(NC(=S)NC(=O)c2nn(CC)cc2Br)cc1", "inhibition": "1.9%"}, {"smiles": "Cc1cc(C)cc(OCC(=O)N/N=C/c2ccncc2)c1", "inhibition": "-10.7%"}, {"smiles": "Cn1c(N)c(C(=O)COC(=O)CCc2ccccc2)c(=O)n(C)c1=O", "inhibition": "-4.8%"}, {"smiles": "COCCNC(=O)C(c1ccco1)N(Cc1ccc(OC)cc1)C(=O)Cn1nnc2ccccc21", "note": "(stereo not given)", "inhibition": "10.9%"}, {"smiles": "O=C(c1ccco1)N1CCN(C(=O)C2CC(=O)N(c3ccc(Cl)cc3)C2)CC1", "note": "(stereo not given)", "inhibition": "-14.5%"}, {"smiles": "COc1cc(/C=C2\\SC(=O)N(c3ccccc3Cl)C2=O)cc([N+](=O)[O-])c1O", "inhibition": "11.7%"}, {"smiles": "CCn1cc(C(=O)NCCCN(CC(C)C)CC(C)C)c(=O)c2cc(S(=O)(=O)N(C)C3CCCCC3)ccc21", "inhibition": "-0.6%"}, {"smiles": "COc1ccc(N2CCN(C(=O)c3ccc(COc4ccc5c(C)cc(=O)oc5c4)cc3)CC2)cc1", "inhibition": "2.8%"}, {"smiles": "COc1ccc2[nH]c(C)c(CCNC(=S)Nc3cc(C)ccc3C)c2c1", "inhibition": "83.2% (active)"}, {"smiles": "CC(=O)Nc1cccc(NC(=O)c2c(-c3ccccc3Cl)noc2C)c1", "inhibition": "-3.7%"}, {"smiles": "COc1ccc(OC(C)C(=O)N2CCOCC2)cc1", "note": "(stereo not given)", "inhibition": "-9.8%"}, {"smiles": "CCOc1ccccc1-c1cc(C(=O)N/N=C/c2ccc(O)c(OC)c2)c2ccccc2n1", "inhibition": "64.5% (active)"}, {"smiles": "COc1ccccc1OCC(=O)N(Cc1nc(-c2ccccc2)no1)C(C)C", "inhibition": "-3.5%"}, {"smiles": "O=C1C=C(NCCNc2c(F)c(F)c(CO)c(F)c2F)CCC1", "inhibition": "72.7% (active)"}, {"smiles": "CC(=O)N(C)c1ccc(NC(=S)Nc2cccc3ccccc23)cc1", "inhibition": "-2.8%"}, {"smiles": "CC1Cc2ccccc2N1C(=O)CCn1c(=O)oc2ccccc21", "note": "(stereo not given)", "inhibition": "5.2%"}, {"smiles": "CCc1cccc(NC(=O)C2CCCN(c3ncnc4c3nc3n4CCCCC3)C2)c1", "note": "(stereo not given)", "inhibition": "-6.4%"}, {"smiles": "CC/C(=N\\O)c1c(O)c2c(n(-c3ccccc3)c1=O)CCCC2", "inhibition": "3.9%"}, {"smiles": "CCOc1ccc(C2C(C#N)=C(N)Oc3cc(C)n(CCN(C)C)c(=O)c32)cc1OCC", "note": "(stereo not given)", "inhibition": "-1.7%"}, {"smiles": "CCOC(=O)CC1(NC(=O)c2cc(COc3cncc(Cl)c3)on2)CCCCC1", "inhibition": "54.6% (active)"}, {"smiles": "O=C(CN1C(=O)/C(=C2\\SC(=S)N(CCS(=O)(=O)O)C2=O)c2ccccc21)Nc1cccc(Br)c1", "inhibition": "71% (active)"}, {"smiles": "O=C(NNC(=O)c1cccc(Br)c1)C(=O)N1CCCCC1", "inhibition": "60% (active)"}, {"smiles": "COc1ccc(-c2nnn(CC(=O)N(CCCO)C(C(=O)NC3CCCC3)c3ccncc3)n2)cc1", "note": "(stereo not given)", "inhibition": "-4.7%"}, {"smiles": "CC1Cc2ccccc2N1CC(=O)Nc1ccc(S(=O)(=O)N(C)C)cc1", "note": "(stereo not given)", "inhibition": "0.3%"}, {"smiles": "Nc1ccc(N2CCN(CCCCN3C(=O)C4CCCN4C3=O)CC2)cc1", "note": "(stereo not given)", "inhibition": "-25%"}]}]}
